Assay [1] in a line: antimalarial activity against Dd2 strain (AID 2302;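 active means growth inhibition above 50% at the single 2 µM test dose, taken to imply half-maximal potency below 2 µM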;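 further: 0% = DMSO untreated growth and 100% = chloroquine plus artemisinin killed control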). To be noted: P. falciparum Dd2 in RBCs, LDH growth readout, 72 h; at 2 µM; active compounds read high.
Assay [2] is described as follows: HepG2 cytotoxicity, primary screen, cytotoxicity control for P. falciparum antimalarial project, cell-based, ATP luminescence (AID 2303;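 active means inhibition above 50%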;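 further: 0% = DMSO wells and 100% = digitonin-killed cells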). To be noted: HepG2 viability, 24-48 h, at 10 µM, active compounds read high.
The target of assay [3] is L-lactate dehydrogenase (Plasmodium falciparum (isolate CDC / Honduras)) (UniProt Q27743). Kind of assay: PfLDH activity inhibition – cell lysate, 3D7 strain, counter-screen for P. falciparum growth inhibition project (AID 2304).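 Further: 0% = vehicle and 100% = reference inhibitor.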 To be noted: P. falciparum 3D7 crude extract, LDH APAD/NBT absorbance; at 2 µM; active compounds read high. Background: The purpose of a counterscreen is to sort out artefacts and off-target activity.

Assay [4] can be described thus: inhibition of 3D7 malaria parasite growth – strain 3D7 (AID 2306).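 Further: 0% = DMSO wells and 100% = chloroquine plus artemisinin control wells.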 To be noted: P. falciparum 3D7 erythrocytic growth, LDH absorbance, 72 h; at 2 µM; active compounds read high.
The target of assay [5] is Calcium-dependent protein kinase 1 (Plasmodium falciparum (isolate 3D7)) (UniProt P62344). Kind of assay: PfCDPK1 kinase inhibitors, biochemical, TCAMS library (AID 1159585; cut-off not given, nearly all actives have IC50 up to about 0.98 µM;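 further: inhibitors leave more ATP so luminescence rises with inhibition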). To be noted: recombinant PfCDPK1, Kinase-Glo ATP depletion luminescence. On the technique in general: Kinase-Glo measures the ATP left after a reaction by luminescence.
The target of assay [6] is Plasmodium falciparum protein kinase 6 (PK6, PF3D7_1337100) (UniProt Q8IDW1). Kind of assay: PfPK6 kinase inhibitors, biochemical, TCAMS library (AID 1159586). To be noted: recombinant PfPK6, Kinase-Glo ATP depletion luminescence.
For assay [7], the target named is Protein kinase 7 (PK7), Plasmodium falciparum 3D7 (PF3D7_0213400) (UniProt Q7YTF7). Put plainly: inhibition of Plasmodium PK7 catalytic activity – biochemical, TCAMS antimalarial set, Kinase-Glo luminescence (AID 1159587). To be noted: recombinant PfPK7, Kinase-Glo ATP depletion luminescence.
For assay [8], the target named is Calcium-dependent protein kinase 4 (Plasmodium falciparum (isolate 3D7)) (UniProt Q8IBS5). Put plainly: PfCDPK4 kinase inhibitors, biochemical, TCAMS library (AID 1159588; cut-off not given, nearly all actives have IC50 up to about 0.91 µM). To be noted: recombinant PfCDPK4, Kinase-Glo ATP depletion luminescence.

A number with no mark means an inactive call. For some of these results: Measured potencies and affinities stand elsewhere. Active and inactive are the calls of the source. Unless noted, how the calls were made is not given here.

Sequence of Calcium-dependent protein kinase 4 (Plasmodium falciparum (isolate 3D7)) (Q8IBS5 whole entry, looked up): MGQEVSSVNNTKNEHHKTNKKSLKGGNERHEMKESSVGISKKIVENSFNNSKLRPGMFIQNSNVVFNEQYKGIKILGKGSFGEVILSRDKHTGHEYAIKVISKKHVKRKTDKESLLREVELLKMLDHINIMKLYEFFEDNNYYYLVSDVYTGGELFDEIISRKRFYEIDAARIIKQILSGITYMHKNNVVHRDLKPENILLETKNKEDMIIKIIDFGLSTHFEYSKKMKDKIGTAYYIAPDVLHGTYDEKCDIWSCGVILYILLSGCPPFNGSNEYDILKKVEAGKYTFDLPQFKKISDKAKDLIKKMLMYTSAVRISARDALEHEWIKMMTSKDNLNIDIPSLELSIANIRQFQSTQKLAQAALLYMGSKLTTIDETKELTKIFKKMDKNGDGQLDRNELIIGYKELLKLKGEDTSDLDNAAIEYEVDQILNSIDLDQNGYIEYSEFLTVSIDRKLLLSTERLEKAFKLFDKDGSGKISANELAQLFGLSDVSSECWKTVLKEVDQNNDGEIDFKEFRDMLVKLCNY
Sequence of L-lactate dehydrogenase (Plasmodium falciparum (isolate CDC / Honduras)) (Q27743 whole entry, looked up): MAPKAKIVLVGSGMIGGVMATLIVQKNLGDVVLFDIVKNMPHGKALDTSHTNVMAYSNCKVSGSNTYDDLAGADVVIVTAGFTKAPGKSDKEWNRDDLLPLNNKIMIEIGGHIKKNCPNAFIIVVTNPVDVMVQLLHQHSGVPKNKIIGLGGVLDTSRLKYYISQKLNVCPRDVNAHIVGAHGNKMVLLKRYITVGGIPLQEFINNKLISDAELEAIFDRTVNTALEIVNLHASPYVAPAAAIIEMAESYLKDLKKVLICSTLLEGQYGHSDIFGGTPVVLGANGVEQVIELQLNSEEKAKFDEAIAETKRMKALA
Sequence of Plasmodium falciparum protein kinase 6 (PK6, PF3D7_1337100) (Q8IDW1 1-305): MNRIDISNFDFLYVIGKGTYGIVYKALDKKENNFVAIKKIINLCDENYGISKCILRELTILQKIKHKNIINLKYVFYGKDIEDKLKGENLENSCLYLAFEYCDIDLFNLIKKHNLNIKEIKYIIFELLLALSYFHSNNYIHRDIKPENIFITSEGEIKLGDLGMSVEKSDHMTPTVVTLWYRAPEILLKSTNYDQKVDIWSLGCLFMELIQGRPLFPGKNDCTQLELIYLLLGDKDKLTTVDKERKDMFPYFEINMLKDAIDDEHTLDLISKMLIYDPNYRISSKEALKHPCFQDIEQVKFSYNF
Sequence of Protein kinase 7 (PK7), Plasmodium falciparum 3D7 (PF3D7_0213400) (Q7YTF7 1-343): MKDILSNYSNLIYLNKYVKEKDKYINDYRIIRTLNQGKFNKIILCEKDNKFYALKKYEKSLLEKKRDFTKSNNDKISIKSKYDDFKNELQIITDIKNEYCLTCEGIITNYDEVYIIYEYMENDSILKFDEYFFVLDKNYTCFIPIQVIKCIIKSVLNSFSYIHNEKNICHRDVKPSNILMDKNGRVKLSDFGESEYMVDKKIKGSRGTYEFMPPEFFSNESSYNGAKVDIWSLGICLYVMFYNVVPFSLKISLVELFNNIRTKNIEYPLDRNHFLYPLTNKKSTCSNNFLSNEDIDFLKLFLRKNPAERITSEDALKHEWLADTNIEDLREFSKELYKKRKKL
Sequence of Calcium-dependent protein kinase 1 (Plasmodium falciparum (isolate 3D7)) (P62344 whole entry, looked up): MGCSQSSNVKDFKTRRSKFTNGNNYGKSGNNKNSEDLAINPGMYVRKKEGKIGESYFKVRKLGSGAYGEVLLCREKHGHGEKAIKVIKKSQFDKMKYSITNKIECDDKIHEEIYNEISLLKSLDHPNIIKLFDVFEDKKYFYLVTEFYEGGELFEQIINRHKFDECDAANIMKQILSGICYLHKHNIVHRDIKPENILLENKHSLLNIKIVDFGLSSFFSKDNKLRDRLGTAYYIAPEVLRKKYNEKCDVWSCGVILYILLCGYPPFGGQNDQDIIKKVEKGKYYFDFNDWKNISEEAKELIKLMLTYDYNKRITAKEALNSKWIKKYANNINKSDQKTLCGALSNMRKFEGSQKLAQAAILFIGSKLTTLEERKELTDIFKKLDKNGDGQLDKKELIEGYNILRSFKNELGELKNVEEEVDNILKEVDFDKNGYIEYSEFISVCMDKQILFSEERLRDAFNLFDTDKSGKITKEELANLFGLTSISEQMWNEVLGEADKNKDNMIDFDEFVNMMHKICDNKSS

With `COc1ccc(NC(=O)/C=C/c2ccc(-c3ccc(-c4noc(C)n4)cc3)cc2)cc1OCCN(C)C`, the growth inhibition in assay [1] is 31%; in assay [4], 81% (active). The inhibition in assay [2] was 14%; in assay [3], -3%. For the same molecule, the result in assay [5], in assay [6], in assay [7] and in assay [8] was inactive.

As to `CC(=O)Nc1ccc(CN2CCC(NC(=O)c3cc(-c4ccc(N(C)C)cc4)cs3)C2)cc1` (stereo not given), the growth inhibition is 1% in assay [1] and 83% (active) in assay [4]. The inhibition in assay [2] is 15%; in assay [3], 5%. The result in assay [5], in assay [6], in assay [7] and in assay [8] was inactive.

Regarding `O=C(Nc1ccc(-c2ccc(-c3nc4ccccc4[nH]3)cc2)cc1)Nc1ccc(Cl)c(Cl)c1`, the growth inhibition was 100% (active) in assay [1] and 102% (active) in assay [4]. In addition, the inhibition in assay [2] is 68% (active); in assay [3], 4%. Moreover, the result in assay [5], in assay [6], in assay [7] and in assay [8] was inactive.

Take `O=C(Nc1ccc(F)cc1)N1CCCN(c2ccnc3cc(Cl)ccc23)CC1`: the figures for the growth inhibition in assay [1] and in assay [4] were 16% and 97% (active), respectively. Further, the inhibition in assay [2] was 7%; in assay [3] it was -1%. Further, the outcome in assay [5], in assay [6], in assay [7] and in assay [8] was inactive.

With `CCOC(=O)CCCOc1cc(Cc2cnc(N)nc2N)cc(OC)c1OC`, the growth inhibition was 3% in assay [1] and 97% (active) in assay [4]. The inhibition in assay [2] was 12%; in assay [3] it was -7%. Besides, the result in assay [5], in assay [6], in assay [7] and in assay [8] was inactive.

Turning to `Fc1ccc(C=NNc2ccnc3ccccc23)cc1`, the growth inhibition in assay [1] and in assay [4] was 101% (active) throughout. In addition, the inhibition in assay [2] is 21%; in assay [3], 4%. Moreover, the outcome in assay [5], in assay [6], in assay [7] and in assay [8] was inactive.

With `CC(C)C(=O)NC(Nc1ccc([N+](=O)[O-])cc1)C(Cl)(Cl)Cl` (stereo not given), the growth inhibition in assay [1] is 84% (active); in assay [4], 97% (active). Moreover, the inhibition in assay [2] was 7%; in assay [3] it was -6%. Besides, the outcome in assay [5], in assay [6], in assay [7] and in assay [8] was inactive.

For `O=[N+]([O-])c1cc(C=NNc2nc3nonc3nc2Nc2ccc(F)cc2)c(Cl)cc1Cl`, the growth inhibition in assay [1] is 13%; in assay [4], 98% (active). Further, the figures for the inhibition in assay [2] and in assay [3] were 5% and -4%, respectively. Besides, the result in assay [5], in assay [6], in assay [7] and in assay [8] was inactive.

As for `Cc1nc(C)c(CC(=O)Nc2cccc(-c3cccc(-c4nc5ccc(C(F)(F)F)cc5[nH]4)c3)c2)s1`, the growth inhibition is 30% in assay [1] and 95% (active) in assay [4]. Besides, the inhibition in assay [2] is 49%; in assay [3], -4%. The result in assay [5], in assay [6], in assay [7] and in assay [8] was inactive.

For `Cc1ccc(N2CCN(CCCCNC(=O)c3ccc(NC(=O)c4ccc(Cl)cc4)cc3)CC2)c(C)c1`, the growth inhibition in assay [1] is 20%; in assay [4], 95% (active). In addition, the inhibition in assay [2] was 30%; in assay [3], 7%. In addition, the outcome in assay [5], in assay [6], in assay [7] and in assay [8] was inactive.

In the case of `CC(=O)NCCNc1nccc(N2CCc3ncnc(Nc4ccc(OCc5ccccn5)c(Cl)c4)c3C2)n1`, the growth inhibition in assay [1] and in assay [4] was 99% (active) throughout. The inhibition was -12% in assay [2] and 10% in assay [3]. The result in assay [5], in assay [6], in assay [7] and in assay [8] was inactive.

Consider `O=C(c1cc2ccccc2o1)N1CCc2cc3nccc(N4CCN5CCC[C@H]5C4)c3cc21`, for which the growth inhibition in assay [1] is 101% (active); in assay [4], 99% (active). In addition, the inhibition in assay [2] is 62% (active); in assay [3], 2%. The result in assay [5], in assay [6], in assay [7] and in assay [8] was inactive.

On to `C=C[C@]1(C)C[C@@H](OC(=O)CNC[C@@H](O)CN2C[C@H](c3ccnc4ccc(OC)nc34)OC2=O)[C@]2(C)[C@H](C)CC[C@]3(CCC(=O)[C@H]32)[C@@H](C)[C@@H]1O`, for which the growth inhibition in assay [1] was 82% (active); in assay [4] it was 89% (active). The inhibition in assay [2] was 0%; in assay [3], -3%. Also, the result in assay [5], in assay [6], in assay [7] and in assay [8] was inactive.

`COc1cc2c(cc1COc1ccccc1)CCN1Cc3cc(OC)c(OC)cc3CC21` (stereo not given): the growth inhibition was 84% (active) in assay [1] and 99% (active) in assay [4]. In addition, the inhibition in assay [2] was -1%; in assay [3], 2%. For the same molecule, the result in assay [5], in assay [6], in assay [7] and in assay [8] was inactive.

Consider `COc1ccc(-c2cc(-c3ccc(S(C)(=O)=O)cc3)cnc2N)cn1`, for which the growth inhibition in assay [1] is 99% (active); in assay [4] it was 94% (active). For the same molecule, the inhibition was 5% in assay [2] and 0% in assay [3]. For the same molecule, the outcome in assay [5], in assay [6], in assay [7] and in assay [8] was inactive.

Take `COc1ccc(NC(=O)Nc2ccc(C)c(-c3ccc(C(=O)Nc4ccncc4)cc3)c2)cc1`: the growth inhibition is 50% (active) in assay [1] and 99% (active) in assay [4]. The inhibition in assay [2] is 39%; in assay [3] it was 4%. In addition, the outcome in assay [5], in assay [6], in assay [7] and in assay [8] was inactive.

`COc1ccc2nccc([C@@H](O)CN3CCC(NCCOc4cccc(C(F)(F)F)c4)CC3)c2c1`: the growth inhibition in assay [1] was 74% (active); in assay [4], 102% (active). The inhibition in assay [2] is 16%; in assay [3] it was 3%. Also, the outcome in assay [5], in assay [6], in assay [7] and in assay [8] was inactive.

As to `CN1CCC(Oc2ccc(Nc3nccc(NCC(O)c4ccccc4)n3)cc2Cl)CC1` (stereo not given), the figures for the growth inhibition in assay [1] and in assay [4] were 99% (active) and 102% (active), respectively. The inhibition in assay [2] is 46%; in assay [3], 0%. Besides, the result in assay [5], in assay [6], in assay [7] and in assay [8] was inactive.

In the case of `CCOC(=O)C1=C(C)NC2=C(C(=O)CCC2)C1c1cn(Cc2ccc(Cl)cc2Cl)nc1-c1ccccc1` (stereo not given), the growth inhibition in assay [1] is 96% (active); in assay [4], 100% (active). Also, the inhibition was -5% in assay [2] and -2% in assay [3]. Further, the result in assay [5], in assay [6], in assay [7] and in assay [8] was inactive.

`Cc1cccc2[nH]c(-c3cccc(-c4ccc(NC(=O)NC(C)C)cc4)c3)nc12`: the figures for the growth inhibition in assay [1] and in assay [4] were 44% and 98% (active), respectively. The inhibition in assay [2] is 30%; in assay [3], -2%. In addition, the result in assay [5], in assay [6], in assay [7] and in assay [8] was inactive.

As usually defined, the inhibition is the change of the read-out against control, counted positive when it falls.

These data come from PubChem BioAssay.
